Assay results: PubChem BioAssay
Results filed as inconclusive are left out. Calls of active or inactive are those of the source.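 How the source made its calls, unless noted: active means binding below the plate cutoff, the plate median minus 3 SD, with a reading above zero; inconclusive means below the plate cutoff but reading exactly zero; inactive means the rest.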

How the values were obtained:
[1] = yeast TOR pathway RPL19A-GFP modulators, primary screen, cell-based, S. cerevisiae, multiplex flow cytometry (AID 1862; in the data active means percent of DMSO control GFP below about 86%;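 further: lower values mimic rapamycin by blocking the RPL19A rise seen in DMSO cells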); details: S. cerevisiae RPL19A-GFP strain, flow cytometry fluorescence, 3 h; at 10 µM; stronger effect = lower value
[2] = modulators of MEP2-GFP levels in yeast, primary screen, S. cerevisiae, multiplex flow cytometry (AID 1867;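 active means GFP response, as percent of the DMSO control, above the screen-wide mean plus 3 SD, about 139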;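 further: median GFP channel fluorescence of barcode-gated MEP2-GFP cells measured by flow cytometry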); details: S. cerevisiae MEP2-GFP strain, 3 h, at 10 µM, stronger effect = higher value, 100% means same as DMSO wells
[3] = modulators of CIT2-GFP expression in yeast, primary screen, S. cerevisiae, GFP fusion, multiplex flow cytometry (AID 1870;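 active means percent response above a set limit, the screen-wide mean plus 3 SD, cut at about 130% in these data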;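 further: barcoded CIT2-GFP strain pooled with four other GFP strains with rapamycin as positive control; median GFP fluorescence per well over plate mean of DMSO wells so 100% = DMSO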); details: 3 h, at 10 µM, stronger effect = higher value
[4] = modulators of LAP4-GFP expression in yeast, primary screen, S. cerevisiae, multiplex flow cytometry (AID 1873;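 active means GFP signal, as percent of the solvent control, above the screen mean plus 3 SD, about 149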); details: 3 h, at 10 µM, stronger effect = higher value
[5] = modulators of AGP1-GFP expression in yeast TOR pathway, primary screen, cell-based, multiplex flow cytometry, S. cerevisiae (AID 1887;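 active means GFP signal above the screen-wide mean plus 3 SD, that is over about 124.5% of the solvent control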;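 further: AGP1-GFP fusion strain of S. cerevisiae within a five-strain barcoded multiplex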); details: 3 h, at 10 µM, stronger effect = higher value
[6] = inhibitors of CD8+ T cell-vesicle binding, pilot screen, LFA-1/ICAM-1 modulator project, MLPCN validation set, flow cytometry (AID 2523;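 active means response below a set limit, under 55% cells CD8-positive and vesicle-bound, and CD8 cells' 90th-percentile brightness under 279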;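 on vesicle binding response: mean PE anti-B7-1 fluorescence of CD8+ cells relative to row control; 100% = QL9-loaded vesicles with DMSO vehicle in the same plate row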); details: 2C mouse CD8+ T cells, at 7 µM, stronger effect = lower value; double positive events: measured here: CD8+/vesicle+ event percentage
[7] = target: Integrin beta-1 (Homo sapiens) + Integrin alpha-4 (Homo sapiens) (UniProt P13612+P05556); assay: inhibition of HUTS-21 binding to VLA-4, pilot screen, VLA-4 allosteric modulator project, U937 cells, HUTS-21 mAb, flow cytometry, validation set (AID 2674;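 active means inhibition above 50%, about 3 SD of the validation set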;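 further: antibody binding induced by the VLA-4 ligand LDV present at three times its Kd; 0% = LDV ligand with antibody and no compound and 100% = antibody without LDV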); details: HUTS-21 LIBS mAb binding, at 6.7 µM, stronger effect = higher value, binding induced by LDV ligand
[8] = target: Beta-adrenergic receptor kinase 1 (Homo sapiens) (UniProt P25098); assay: GRK2 binders displacing RNA aptamer, biochemical, validation, human GRK2, bead flow cytometry (AID 488806;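 active means aptamer binding inhibition above 30%, about 3 SD of noise from non-fluorescent compounds; inactive means inhibition at or below 30%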); details: bead-bound GRK2, FAM-aptamer displacement, at 10 µM, stronger effect = higher value
[9] = target: Beta-2 adrenergic receptor (Homo sapiens) (UniProt P07550); assay: beta2AR agonists driving receptor internalization, pilot screen, cell-based, FAP fluorogen, flow cytometry, validation set (AID 504459;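 active means percent response above 42, roughly 3 SD of non-fluorescent test compounds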;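 further: agonist-driven loss of surface beta2AR via internalization measured by FAP dye flow cytometry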); details: Am2.2-beta2AR cells, FAP surface receptor flow cytometry; at 10 µM; stronger effect = higher value
[10] = target: AP-2 complex subunit beta (Homo sapiens) (UniProt P63010); assay: inhibitors of arrestin peptide binding to AP2, pilot screen, biochemical, validation set, GST-AP2 beads, flow cytometry (AID 504541;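 active means inhibition above 54%, about 3 SD of non-fluorescent compounds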;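 further: AP2 carries R879A mutation and is captured from E. coli lysate; bead-bound FITC arrestin peptide fluorescence measuring arrestin peptide binding to AP2; 0% = DMSO wells and 100% = excess unlabeled arrestin peptide control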); details: FITC arrestin peptide, at 10 µM, stronger effect = higher value, AP2 beta2 appendage fragment, R879A mutant
[11] = yeast V-ATPase proton transport modulators, S. cerevisiae, pHLuorin, HTS validation (AID 504600; in the data active means response above about 15%;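 further: plate controls were DMSO for no effect and reference compound for full effect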); details: S. cerevisiae pHLuorin cytosolic pH, at 10 µM, stronger effect = higher value
[12] = tested on: anti-desmoglein-3 scFv antibody binding to human DSG3; assay: inhibitors of anti-DSG3 scFv binding to DSG3, pilot screen, biochemical, validation compound set, bead-based, flow cytometry (AID 588368); details: Protein G beads, DSG3-Fc, scFv-GFP binding, at 10 µM, stronger effect = lower value;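 further: signal is the median channel fluorescence of bead-bound GFP antibody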
[13] = inhibitors of fungal efflux pumps CDR1, CDR2, MDR1, pilot screen, validation compound set, multiplex, phenotypic (AID 588506;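 active means efflux inhibition above 0.42, the validation set average plus 4 SD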;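 further: Nile Red retained in cells so higher fluorescence means more efflux inhibition; 0 = negative control wells and 1 = enniatin B 25 µM full block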); details: S. cerevisiae pump-expressing triplex, Nile Red efflux flow cytometry; at 10 µM; stronger effect = higher value; the pumps come from Candida albicans
[14] = target: ATP-binding cassette sub-family B member 6 (Homo sapiens) (UniProt Q9NP58); assay: ABCB6 transporter inhibitors, pilot screen, K562-ABCB6 cells, flow cytometry, validation set (AID 588550;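 active means inhibition above the screen-wide mean plus 3 SD, about 51%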;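 further: 0% = DMSO wells and 100% = benzethonium chloride 70 µM positive control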); details: K562-ABCB6 porphyrin accumulation, 1 h, at 10 µM, stronger effect = higher value
[15] = promoters of myeloid differentiation in arrested cells, primary screen, cell-based, GFP/MAC1 double positive, flow cytometry, validation set (AID 588685;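 active means differentiation response of at least 50%, scaled between solvent and reference control, from cells with both markers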;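 further: compound exposure lasts four days before antibody staining and flow analysis; 0% = DMSO wells and 100% = 5 µM fulvestrant positive control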); details: ER-HoxA9 marrow cells, stronger effect = higher value, normalized: vehicle 0, fulvestrant 100
[16] = superoxide lowering in aged yeast cells, pilot screen, validation compound set (AID 2706;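 active means superoxide response below 65% of plate, a cut near 3 SD across the whole screen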;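 further: yeast exposed to compound for one week at 30 degrees C before staining; 100% = mean of all compound wells on the same plate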); details: S. cerevisiae aging, superoxide DHE fluorescence; at 10 µM, stronger effect = lower value

Beta-adrenergic receptor kinase 1 (Homo sapiens), sequence (P25098 whole entry, looked up): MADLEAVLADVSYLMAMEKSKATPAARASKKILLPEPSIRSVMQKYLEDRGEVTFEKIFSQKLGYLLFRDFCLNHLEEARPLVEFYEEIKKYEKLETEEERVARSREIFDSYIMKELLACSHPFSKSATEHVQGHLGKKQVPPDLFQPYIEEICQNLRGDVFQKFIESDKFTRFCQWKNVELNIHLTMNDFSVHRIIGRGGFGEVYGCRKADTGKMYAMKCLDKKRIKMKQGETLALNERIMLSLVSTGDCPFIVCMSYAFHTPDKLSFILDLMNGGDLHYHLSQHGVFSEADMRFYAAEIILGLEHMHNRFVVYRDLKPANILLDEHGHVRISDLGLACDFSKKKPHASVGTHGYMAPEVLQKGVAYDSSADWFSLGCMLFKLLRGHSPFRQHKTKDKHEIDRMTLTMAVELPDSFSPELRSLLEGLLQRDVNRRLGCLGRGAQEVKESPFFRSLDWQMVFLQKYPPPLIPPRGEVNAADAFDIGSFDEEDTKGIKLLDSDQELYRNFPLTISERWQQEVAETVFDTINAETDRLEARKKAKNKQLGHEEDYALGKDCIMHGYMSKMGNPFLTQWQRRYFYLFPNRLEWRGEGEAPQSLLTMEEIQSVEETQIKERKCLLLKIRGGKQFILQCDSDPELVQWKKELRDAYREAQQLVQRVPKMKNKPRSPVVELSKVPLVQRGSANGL
AP-2 complex subunit beta (Homo sapiens), sequence (P63010 whole entry, looked up, the tested form may be a part, one chain of several): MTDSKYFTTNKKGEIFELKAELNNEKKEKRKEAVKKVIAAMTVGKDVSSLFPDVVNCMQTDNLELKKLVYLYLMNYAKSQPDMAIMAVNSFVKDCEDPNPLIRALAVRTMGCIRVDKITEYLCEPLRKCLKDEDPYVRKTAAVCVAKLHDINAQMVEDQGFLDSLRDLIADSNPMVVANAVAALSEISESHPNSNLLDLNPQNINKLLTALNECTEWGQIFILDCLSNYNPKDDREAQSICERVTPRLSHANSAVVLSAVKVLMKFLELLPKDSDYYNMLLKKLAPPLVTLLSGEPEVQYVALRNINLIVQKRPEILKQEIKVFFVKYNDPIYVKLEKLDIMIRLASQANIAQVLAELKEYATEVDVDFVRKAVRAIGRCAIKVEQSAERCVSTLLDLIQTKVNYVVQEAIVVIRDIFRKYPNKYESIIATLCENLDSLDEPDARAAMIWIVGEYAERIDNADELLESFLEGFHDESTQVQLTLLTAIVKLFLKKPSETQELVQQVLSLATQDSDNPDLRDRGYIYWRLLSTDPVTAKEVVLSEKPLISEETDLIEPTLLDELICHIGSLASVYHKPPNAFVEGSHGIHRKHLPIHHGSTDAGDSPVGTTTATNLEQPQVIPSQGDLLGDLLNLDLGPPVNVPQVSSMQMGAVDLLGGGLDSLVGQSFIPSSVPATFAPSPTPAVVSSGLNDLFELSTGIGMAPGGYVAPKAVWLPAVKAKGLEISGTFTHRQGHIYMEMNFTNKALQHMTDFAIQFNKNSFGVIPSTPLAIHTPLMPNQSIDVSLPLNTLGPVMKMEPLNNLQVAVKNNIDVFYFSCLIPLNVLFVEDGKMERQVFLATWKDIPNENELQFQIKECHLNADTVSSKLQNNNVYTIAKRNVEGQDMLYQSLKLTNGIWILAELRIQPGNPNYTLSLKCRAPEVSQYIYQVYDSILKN
ATP-binding cassette sub-family B member 6 (Homo sapiens), sequence (Q9NP58 whole entry, looked up): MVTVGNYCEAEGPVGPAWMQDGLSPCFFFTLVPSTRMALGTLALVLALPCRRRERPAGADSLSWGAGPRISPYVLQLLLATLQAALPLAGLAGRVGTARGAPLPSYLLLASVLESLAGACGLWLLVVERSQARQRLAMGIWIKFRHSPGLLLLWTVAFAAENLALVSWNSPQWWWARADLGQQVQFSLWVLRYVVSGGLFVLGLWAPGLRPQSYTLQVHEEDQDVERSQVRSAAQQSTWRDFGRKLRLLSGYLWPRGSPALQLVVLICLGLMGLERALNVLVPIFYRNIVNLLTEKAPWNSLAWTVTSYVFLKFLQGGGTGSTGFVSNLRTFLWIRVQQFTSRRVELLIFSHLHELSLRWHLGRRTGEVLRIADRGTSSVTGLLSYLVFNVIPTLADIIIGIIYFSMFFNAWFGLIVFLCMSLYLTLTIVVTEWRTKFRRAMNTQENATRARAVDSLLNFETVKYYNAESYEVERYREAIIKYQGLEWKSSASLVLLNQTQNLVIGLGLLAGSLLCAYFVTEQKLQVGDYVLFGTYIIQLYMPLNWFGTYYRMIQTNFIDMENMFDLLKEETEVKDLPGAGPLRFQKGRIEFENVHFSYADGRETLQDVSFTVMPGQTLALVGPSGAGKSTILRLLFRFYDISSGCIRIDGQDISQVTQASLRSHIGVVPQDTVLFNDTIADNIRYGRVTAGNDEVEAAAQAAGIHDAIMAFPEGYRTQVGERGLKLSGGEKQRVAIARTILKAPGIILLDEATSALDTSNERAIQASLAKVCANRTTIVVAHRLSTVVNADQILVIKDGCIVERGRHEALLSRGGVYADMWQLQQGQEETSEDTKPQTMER
Integrin beta-1 (Homo sapiens) + Integrin alpha-4 (Homo sapiens), sequence (P05556 whole entry, looked up): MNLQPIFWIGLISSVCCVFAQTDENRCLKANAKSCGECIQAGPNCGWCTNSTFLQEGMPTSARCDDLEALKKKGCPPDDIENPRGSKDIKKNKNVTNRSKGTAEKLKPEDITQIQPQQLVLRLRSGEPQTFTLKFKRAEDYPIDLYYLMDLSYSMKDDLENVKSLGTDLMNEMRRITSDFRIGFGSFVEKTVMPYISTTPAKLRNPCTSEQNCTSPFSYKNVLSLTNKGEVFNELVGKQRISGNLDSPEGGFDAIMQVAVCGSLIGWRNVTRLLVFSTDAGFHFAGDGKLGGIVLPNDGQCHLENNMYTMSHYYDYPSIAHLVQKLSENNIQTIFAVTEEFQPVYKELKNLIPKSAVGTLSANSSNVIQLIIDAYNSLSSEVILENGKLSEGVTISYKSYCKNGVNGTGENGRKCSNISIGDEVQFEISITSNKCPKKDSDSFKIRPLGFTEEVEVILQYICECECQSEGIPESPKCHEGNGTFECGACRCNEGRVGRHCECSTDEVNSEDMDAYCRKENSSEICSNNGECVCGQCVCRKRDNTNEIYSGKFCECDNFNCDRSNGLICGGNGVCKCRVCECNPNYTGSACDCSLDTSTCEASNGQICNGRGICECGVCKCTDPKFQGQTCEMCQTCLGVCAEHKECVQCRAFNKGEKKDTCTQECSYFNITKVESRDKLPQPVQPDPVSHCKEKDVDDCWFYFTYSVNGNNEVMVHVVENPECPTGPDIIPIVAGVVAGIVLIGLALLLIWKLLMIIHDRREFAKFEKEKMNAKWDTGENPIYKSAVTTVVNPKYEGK
Integrin beta-1 (Homo sapiens) + Integrin alpha-4 (Homo sapiens), sequence (P13612 whole entry, looked up): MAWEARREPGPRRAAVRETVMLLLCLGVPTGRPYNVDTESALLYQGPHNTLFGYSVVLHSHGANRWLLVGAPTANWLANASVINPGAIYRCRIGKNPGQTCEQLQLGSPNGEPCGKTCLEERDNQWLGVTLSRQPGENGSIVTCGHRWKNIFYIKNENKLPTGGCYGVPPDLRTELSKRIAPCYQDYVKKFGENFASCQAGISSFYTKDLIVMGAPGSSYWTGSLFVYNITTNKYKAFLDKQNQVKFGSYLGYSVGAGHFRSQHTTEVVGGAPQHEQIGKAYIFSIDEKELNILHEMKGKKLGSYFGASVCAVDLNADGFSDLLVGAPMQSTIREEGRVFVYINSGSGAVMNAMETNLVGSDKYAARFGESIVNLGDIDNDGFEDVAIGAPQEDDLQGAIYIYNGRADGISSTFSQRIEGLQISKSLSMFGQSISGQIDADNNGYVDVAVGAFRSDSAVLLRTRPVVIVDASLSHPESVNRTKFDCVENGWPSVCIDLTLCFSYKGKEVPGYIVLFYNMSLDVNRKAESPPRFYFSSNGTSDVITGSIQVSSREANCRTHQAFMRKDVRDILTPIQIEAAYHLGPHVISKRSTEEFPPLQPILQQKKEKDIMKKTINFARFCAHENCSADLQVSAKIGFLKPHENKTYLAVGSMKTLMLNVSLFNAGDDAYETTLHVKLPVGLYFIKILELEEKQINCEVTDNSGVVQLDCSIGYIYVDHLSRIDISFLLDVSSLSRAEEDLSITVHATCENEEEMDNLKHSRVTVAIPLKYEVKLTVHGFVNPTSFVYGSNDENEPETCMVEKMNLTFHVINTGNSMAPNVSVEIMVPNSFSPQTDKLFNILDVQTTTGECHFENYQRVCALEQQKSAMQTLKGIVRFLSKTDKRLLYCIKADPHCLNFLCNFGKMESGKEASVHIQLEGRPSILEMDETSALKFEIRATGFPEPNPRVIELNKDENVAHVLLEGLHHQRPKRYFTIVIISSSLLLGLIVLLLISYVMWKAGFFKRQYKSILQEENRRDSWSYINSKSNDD
Beta-2 adrenergic receptor (Homo sapiens), sequence (P07550 whole entry, looked up): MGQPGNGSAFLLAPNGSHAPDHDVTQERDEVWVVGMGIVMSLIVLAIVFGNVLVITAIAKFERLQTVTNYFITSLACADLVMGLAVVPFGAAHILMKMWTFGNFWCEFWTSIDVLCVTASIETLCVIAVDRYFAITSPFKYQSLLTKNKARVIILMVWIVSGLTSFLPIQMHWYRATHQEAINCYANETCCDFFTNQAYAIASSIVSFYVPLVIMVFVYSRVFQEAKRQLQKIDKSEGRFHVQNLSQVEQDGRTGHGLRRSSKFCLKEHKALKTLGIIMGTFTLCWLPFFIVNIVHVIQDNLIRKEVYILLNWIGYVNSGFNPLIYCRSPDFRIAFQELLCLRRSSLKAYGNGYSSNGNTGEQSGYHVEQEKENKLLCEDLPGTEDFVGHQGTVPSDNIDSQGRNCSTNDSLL

SMILES	percent of DMSO control GFP [1]	GFP response vs DMSO [2]	percent response of DMSO control [3]	GFP response vs DMSO [4]	GFP response, % of DMSO [5]	double positive events [6] [%]	vesicle binding response [6]	inhibition [7]	aptamer binding inhibition [8]	response [9]	inhibition [10]	response [11]	binding (% of control) [12]	efflux inhibition (fraction of control) [13]	inhibition [14]	differentiation response [15]	superoxide response (% of plate) [16]
CCOc1ccc(CCn2c(-c3ccco3)nc3ccccc3c2=O)cc1OCC	100% (inactive)	106% (inactive)	94.2% (inactive)	92.7% (inactive)	92.6% (inactive)	62.6	258% (inactive)	-18.1% (inactive)	1% (inactive)	2.8% (inactive)	3.57% (inactive)	-0.47% (inactive)	91.2% (inactive)	0.27 (inactive)	20% (inactive)	0.24% (inactive)	
CN(CCCN1CCOCC1)Cc1cn(C)nc1-c1ccccc1F	95.5% (inactive)	106% (inactive)	104% (inactive)	124% (inactive)	114% (inactive)	62.1	246% (inactive)	-8.78% (inactive)	-1% (inactive)		70.2% (active)	2.44% (inactive)	112% (inactive)	0.04 (inactive)	2% (inactive)	-1.05% (inactive)	104% (inactive)
CC(O)Cn1cnc2c1c(=O)n(C)c(=O)n2C (centres undefined)	95.1% (inactive)	93.8% (inactive)	111% (inactive)	94.3% (inactive)	98.7% (inactive)	50	150% (inactive)	4.42% (inactive)	0% (inactive)		-14.4% (inactive)	0.41% (inactive)	101% (inactive)	-0.24 (inactive)	4% (inactive)	-14.7% (inactive)	105% (inactive)
CCOC(=O)c1oc2cc(OCC(N)=O)ccc2c(=O)c1-c1ccc(OC)c(OC)c1	109% (inactive)	97.9% (inactive)	107% (inactive)	94.3% (inactive)	101% (inactive)	62.1	207% (inactive)	24.9% (inactive)	1% (inactive)		2.96% (inactive)	-0.67% (inactive)	100% (inactive)	-0.01 (inactive)	8% (inactive)	-18% (inactive)	90.1% (inactive)
CNCCCC12CCC(c3ccccc31)c1ccccc12	101% (inactive)	107% (inactive)	90.8% (inactive)	95.3% (inactive)	96.7% (inactive)	66.4	234% (inactive)	11% (inactive)	-11% (inactive)	28.2% (inactive)	3.24% (inactive)	2% (inactive)	103% (inactive)	0.33 (inactive)	-7% (inactive)	18.8% (inactive)	
CC(C)Cn1c(=S)[nH]c2cc(C(=O)O)ccc2c1=O	105% (inactive)	97.9% (inactive)	108% (inactive)	84.3% (inactive)	98.5% (inactive)	61	197% (inactive)	-1.17% (inactive)	4% (inactive)		-1.44% (inactive)	-0.3% (inactive)	96.7% (inactive)	-0.01 (inactive)	2% (inactive)	-26% (inactive)	106% (inactive)
CC(COc1ccccc1)NC(C)C(O)c1ccc(O)cc1 (centres undefined)	104% (inactive)	101% (inactive)	111% (inactive)	103% (inactive)	108% (inactive)	55.7	203% (inactive)	-496% (inactive)	-1% (inactive)		37.9% (inactive)	-3.92% (inactive)	100% (inactive)	-0.05 (inactive)	9% (inactive)	-19.6% (inactive)	107% (inactive)
C#CCN1C(=O)C(O)(CC(=O)c2ccc(OC)c(OC)c2)c2ccccc21 (centres undefined)	102% (inactive)	103% (inactive)	93.1% (inactive)	98% (inactive)	97.6% (inactive)	64.1	315% (inactive)	11% (inactive)	1% (inactive)	-2.19% (inactive)	-2.48% (inactive)	-1.43% (inactive)	104% (inactive)	0.11 (inactive)	-4% (inactive)	12.9% (inactive)	
C=C(C)COc1ccc(-c2n[nH]c(C)c2-c2ccc(OC)cc2)c(O)c1	105% (inactive)	111% (inactive)	95.9% (inactive)	112% (inactive)	87.7% (inactive)	58.9	175% (inactive)	-9.57% (inactive)	-3% (inactive)			-1.12% (inactive)	107% (inactive)	0.75 (active)	10% (inactive)	-9.89% (inactive)	101% (inactive)
CCOc1ccccc1OCCOc1ccc(F)cc1	101% (inactive)	98.3% (inactive)	100% (inactive)	88.1% (inactive)	91.1% (inactive)	63.4	193% (inactive)	-30.5% (inactive)	0% (inactive)	7.79% (inactive)	0.71% (inactive)	-0.31% (inactive)	104% (inactive)	0.24 (inactive)	1% (inactive)	12% (inactive)	
Cn1c(=O)[nH]c(=O)c2c1ncn2CCN1CCOCC1	103% (inactive)	98.3% (inactive)	96.6% (inactive)	82.2% (inactive)	97.3% (inactive)	63.6	288% (inactive)	-3.57% (inactive)	-4% (inactive)	-4.41% (inactive)	-3.3% (inactive)	0.49% (inactive)	102% (inactive)	0.08 (inactive)	16% (inactive)	62.8% (active)	
CC(=O)Nc1nc(CCC(C)C)cc2c1c(=O)oc1ccccc12	102% (inactive)	98.3% (inactive)	100% (inactive)	96% (inactive)	88.6% (inactive)	60.5	77.6% (inactive)	1.62% (inactive)	0% (inactive)	-19.1% (inactive)	2.41% (inactive)	0.7% (inactive)	75.5% (inactive)	0.39 (inactive)	-8% (inactive)	16.9% (inactive)	
CC/C(=C1/C(=O)CC(C)(C)C(C(=O)OC)C1=O)N1CCCC1 (centres undefined)	103% (inactive)	96.2% (inactive)	83.8% (inactive)	83.5% (inactive)	88.9% (inactive)	63	174% (inactive)	6.81% (inactive)	3% (inactive)	-0.83% (inactive)	-0.06% (inactive)	3.5% (inactive)	96.6% (inactive)	0.99 (active)	11% (inactive)	34.5% (inactive)	
COc1cc(C2CC(=O)NC3=C2C(=O)CC(C)(C)C3)ccc1O (centres undefined)	99.6% (inactive)	99.9% (inactive)	105% (inactive)	100% (inactive)	103% (inactive)	61.3	141% (inactive)	11.9% (inactive)	4% (inactive)		22.3% (inactive)	-2.29% (inactive)	96.5% (inactive)	-0.09 (inactive)	4% (inactive)	0% (inactive)	98.7% (inactive)
Cn1cnc2c1c(=O)n(CC(O)CO)c(=O)n2C (centres undefined)	102% (inactive)	96.2% (inactive)	98.9% (inactive)	98.6% (inactive)	96.7% (inactive)	62.7	59.9% (inactive)	11% (inactive)	-1% (inactive)	-2.93% (inactive)	-6.49% (inactive)	-0.43% (inactive)	102% (inactive)	-0.04 (inactive)	9% (inactive)	43.2% (inactive)	
Clc1ccc(OCCCN2CCCCC2)c(Br)c1	105% (inactive)	95.9% (inactive)	112% (inactive)	88.3% (inactive)	98.7% (inactive)	57.1	202% (inactive)	4.42% (inactive)	-2% (inactive)		-6.22% (inactive)	0.07% (inactive)	103% (inactive)	-0.35 (inactive)	7% (inactive)	0% (inactive)	88.5% (inactive)
O=C(CCCN1CC=C(n2c(=O)[nH]c3ccccc32)CC1)c1ccc(F)cc1	98.1% (inactive)	95.9% (inactive)	106% (inactive)	93.3% (inactive)	97.2% (inactive)	63	237% (inactive)	5.36% (inactive)	-3% (inactive)		-14.3% (inactive)	-6.07% (inactive)	104% (inactive)	-0.05 (inactive)	6% (inactive)	-19.6% (inactive)	97.2% (inactive)
N#Cc1c2c(c(-c3ccccc3)[nH]c1=O)CCCC2	102% (inactive)	98.9% (inactive)	103% (inactive)	85.3% (inactive)	100% (inactive)	56.8	158% (inactive)	-7.7% (inactive)	3% (inactive)		-4.92% (inactive)	-1.34% (inactive)	98.8% (inactive)	-0.05 (inactive)	5% (inactive)	-22.8% (inactive)	94% (inactive)
Cc1ccc(NCCC(=O)c2ccccc2)cc1Cl	86.2% (inactive)	110% (inactive)	110% (inactive)	78.7% (inactive)		63	171% (inactive)	28.8% (inactive)	2% (inactive)	2.53% (inactive)	-12.3% (inactive)	2.25% (inactive)	98% (inactive)	-0.24 (inactive)	10% (inactive)	-0.82% (inactive)	99.7% (inactive)
COc1ccc(NC(=O)C2CSC3c4ccccc4C(=O)N23)cc1 (centres undefined)	101% (inactive)	104% (inactive)	96.5% (inactive)	105% (inactive)	98.8% (inactive)	77.8		0.25% (inactive)	0% (inactive)	7.07% (inactive)	-0.6% (inactive)	4.39% (inactive)	98.7% (inactive)	-0.1 (inactive)	-2% (inactive)	-0.18% (inactive)	99.1% (inactive)
